Experimental data as given in PubChem BioAssay AID1443 (Sanford-Burnham Center for Chemical Genomics, 2008).
About 880 (0.4%) of roughly 220,000 compounds were called active.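 Rule for the calls: active = cell killing above 50% in the first pass at 4 µM, then a duplicate retest at 5 µM averaging 50% or more; inactive = the rest.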 This excerpt belongs to a sample that is enriched for actives.

Assay: compounds killing PPC-1 cancer cells with TRAIL present, primary screen, TRAIL potentiator project, ATPLite luminescence, uHTS (AID 1443);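 note: plate controls were cells with TRAIL plus DMSO for no effect and medium-only wells lacking cells for full effect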
Conditions: PPC-1 cells + TRAIL, ATPLite viability luminescence, active compounds read high; at 4 µM unless noted

| SMILES | cell killing (% activity) |
| --- | --- |
| Cc1nc2ccc(N3CCN(C)CC3)cc2nc1C | -0.5% (inactive) |
| COc1cccc(-c2nc3ccc(N4CCN(C)CC4)cc3[nH]2)c1 | 85.4% [at 5 µM] (active) |
| COc1ccc(C2N3CC(C)(C)CN23)cc1 (stereo not given) | 15.2% (inactive) |
| O=C1CC(=O)N(Cc2ccccc2)C(=O)N1CCCCCCN1C(=O)CC(=O)N(Cc2ccccc2)C1=O | 12.3% (inactive) |
| CN1CCN(c2cc(N3CCNCC3)ccc2[N+](=O)[O-])CC1 | 3.5% (inactive) |
